# Data taken from PubChem BioAssay (Tox21).
# Records with an inconclusive call do not appear. Calls of active or inactive are those of the source. Calls follow the shape of the dose curve; as a rule, active = well fitted cell-killing curve with a large enough effect in the repeat runs; inconclusive = weak or mixed curves, or effect the other way; inactive = flat fitted curve, though single readings scatter.
# Experiment: qHTS RealTime-Glo MT Cell Viability Assay in HEK293 cells - 0 hour (AID 1224880); also: top concentration of the series differs between compounds; nearly all actives have a fitted effect of over 45% in size
# Settings: RealTime-Glo luminescence; series mostly up to 76.8 µM
# Excerpt: U.S. Tox21 Program National Center for Advancing Translational Sciences [NCATS] NIH Chemical Genomics Center [NCGC] U.S. Environmental Protection Agency [EPA] National Institutes of Environmental Health Sciences [NIEHS] National Toxicology Program [NTP] U.S. Food and Drug Administration [FDA] Tox21 Assay Overview: Measure of cell viability is critical in the cell-base assay. Analysis of cell viability is necessary for the characterization of cell responses to cytotoxic drugs and environmental stress. A RealTime-Glo MT Cell Viability Assay to monitor cell viability in real time of continues cell culture during 40 hours of compound treatment was used to screen Tox21 10K library compounds in Hek293 cells. The RealTime-Glo MT Cell Viability Assay is a nonlytic, homogeneous, bioluminescent method to measure cell viability in real time using a simple, plate-based method. The assay involves adding NanoLuc luciferase and a cell-permeant prosubstrate to cells in culture. Viable cells reduce the proprietary prosubstrate to generate a substrate for NanoLuc luciferase. This substrate diffuses from cells into the surrounding culture medium, where it is rapidly used by the NanoLuc Enzyme to produce a luminescent signal. The signal correlates with the number of viable cells, making the assay well suited for cytotoxicity studies.
# Tox21 Assay Protocol Summary: The mixture of Hek293 cell suspension and reagents were dispensed at 600cells/6 ul/well in 1536-well tissue culture treated black solid bottom plates using a Multidrop dispenser. After the assay plates were incubated at a 37 C/5% CO2 incubator for 5 hours, 23 nL of compounds dissolved in DMSO, positive and negative controls was transferred to the assay plate by a pintool work station. The plates were incubated at 37 C for 40 hours. The luminescence intensity were measured at 0h, 8h, 16h, 24h, 32h and 40h time points using ViewLux plate reader during compound treatment.
# % is scaled to controls: 0 for no effect and ±100 for the full control effect.
SMILES,outcome,"activity change, negative = cytotoxicity"
C=CC1(C)OC(=O)N(c2cc(Cl)cc(Cl)c2)C1=O (stereo not given),inactive,–
O=[N+]([O-])CCO,inactive,–
CCC(=O)OC1(c2ccccc2)CCN(C)CC1,inactive,–
COc1ccc2c(C(=O)c3ccc(Cl)cc3)c(C)n(CC(=O)O)c2c1,inactive,–
O=c1[nH]c2ccccc2o1,inactive,–
CCOC(=O)CCl,inactive,–
ClCCCCCCCl,inactive,–
CCOP(=S)(OCC)Oc1ccc(Cl)cc1Cl,inactive,–
ClCCN1CCCC1,inactive,–
Nc1c(Cl)c(F)nc(OCC(=O)O)c1Cl,inactive,–
CS(=O)(=O)c1ccc(C(=O)C2C(=O)CCCC2=O)c(Cl)c1COCC(F)(F)F,inactive,–
C=CC(=O)OCCN(C)C,inactive,–
CCN[C@H](C)Cc1cccc(C(F)(F)F)c1,inactive,–
ClC1=C(Cl)C2(Cl)C(CBr)CC1(Cl)C2(Cl)Cl (stereo not given),inactive,–
CCSC(=O)Cl,inactive,–
O=c1[nH]oc2c1CCNC2,inactive,–
CC(C)(N)Cc1ccccc1Cl,inactive,–
CCCC(C)(COC(N)=O)COC(N)=O,inactive,–
CCNP(=S)(OC)O/C(C)=C/C(=O)OC(C)C (stereo not given),inactive,–
CCOC(=O)C(Cl)Cc1cc(-n2nc(C)n(C(F)F)c2=O)c(F)cc1Cl (stereo not given),inactive,–

SMILES,outcome,"activity change, negative = cytotoxicity"
COc1cccc(C=O)c1,inactive,–
C1CN2CCC1CC2,inactive,–
ClCCCCl,inactive,–
CCOP(=S)(OCC)SCCl,inactive,–
CCC1(c2ccccc2)C(=O)N(COC)C(=O)N(COC)C1=O,inactive,–
CCN(CCO)CCn1c(Cc2ccccc2)nc2c1c(=O)n(C)c(=O)n2C,inactive,–
C[C@H](N)C(=O)c1ccccc1,inactive,–
CCN(CC)C1CCCCC1,inactive,–
Cc1ccc(Cl)c(O)c1,inactive,–
BrCc1ccc(Br)cc1,inactive,–
ClCC1CO1 (stereo not given),inactive,–
Cc1ccc2c(c1)C1CN(C)CCC1N2 (stereo not given),–,-0.907% [at 15.8 µM] (inactive)
CCCCCCCCBr,inactive,–
CC[C@H](O)C(C[C@H](C)N(C)C)(c1ccccc1)c1ccccc1,inactive,–
Clc1ccc(C(Cl)(Cl)Cl)cn1,inactive,–
CCCN1CCC[C@@H]2Cc3nc(N)ncc3C[C@H]21,inactive,–
[O-][Br+2]([O-])O,inactive,–
C=C1C[C@@H]2[C@H](CC[C@]3(C)C(=O)CC[C@@H]23)[C@@]2(C)C=CC(=O)C=C12,inactive,–
NNCc1ccccc1,inactive,–
CN1COCN(Cc2cnc(Cl)s2)/C1=N\[N+](=O)[O-],inactive,–
